Data taken from PubChem BioAssay (Tox21).
Results filed as inconclusive are left out. A call without a number means that no potency is given here. The source made the active and inactive calls. The call rests on the fitted dose curve; in most records, active means well fitted inhibition curve with a large enough effect in the repeat runs; inconclusive means weak or mixed curves; inactive means flat fitted curve, though single readings scatter.

molecular target: Voltage-gated inwardly rectifying potassium channel KCNH2 (Homo sapiens) (UniProt Q12809); assay: Human Ether-a-go-go-Related Gene (hERG) channel small molecule antagonists: fluorescence cell-based qHTS assay (AID 1671200); conditions: hERG-U2OS cells, FluxOR thallium flux fluorescence; series mostly up to 76.8 µM; activity change, negative = inhibition: at the top concentration; further: nearly all actives have a fitted effect of over 50% in size
Sequence (Q12809 whole entry, looked up): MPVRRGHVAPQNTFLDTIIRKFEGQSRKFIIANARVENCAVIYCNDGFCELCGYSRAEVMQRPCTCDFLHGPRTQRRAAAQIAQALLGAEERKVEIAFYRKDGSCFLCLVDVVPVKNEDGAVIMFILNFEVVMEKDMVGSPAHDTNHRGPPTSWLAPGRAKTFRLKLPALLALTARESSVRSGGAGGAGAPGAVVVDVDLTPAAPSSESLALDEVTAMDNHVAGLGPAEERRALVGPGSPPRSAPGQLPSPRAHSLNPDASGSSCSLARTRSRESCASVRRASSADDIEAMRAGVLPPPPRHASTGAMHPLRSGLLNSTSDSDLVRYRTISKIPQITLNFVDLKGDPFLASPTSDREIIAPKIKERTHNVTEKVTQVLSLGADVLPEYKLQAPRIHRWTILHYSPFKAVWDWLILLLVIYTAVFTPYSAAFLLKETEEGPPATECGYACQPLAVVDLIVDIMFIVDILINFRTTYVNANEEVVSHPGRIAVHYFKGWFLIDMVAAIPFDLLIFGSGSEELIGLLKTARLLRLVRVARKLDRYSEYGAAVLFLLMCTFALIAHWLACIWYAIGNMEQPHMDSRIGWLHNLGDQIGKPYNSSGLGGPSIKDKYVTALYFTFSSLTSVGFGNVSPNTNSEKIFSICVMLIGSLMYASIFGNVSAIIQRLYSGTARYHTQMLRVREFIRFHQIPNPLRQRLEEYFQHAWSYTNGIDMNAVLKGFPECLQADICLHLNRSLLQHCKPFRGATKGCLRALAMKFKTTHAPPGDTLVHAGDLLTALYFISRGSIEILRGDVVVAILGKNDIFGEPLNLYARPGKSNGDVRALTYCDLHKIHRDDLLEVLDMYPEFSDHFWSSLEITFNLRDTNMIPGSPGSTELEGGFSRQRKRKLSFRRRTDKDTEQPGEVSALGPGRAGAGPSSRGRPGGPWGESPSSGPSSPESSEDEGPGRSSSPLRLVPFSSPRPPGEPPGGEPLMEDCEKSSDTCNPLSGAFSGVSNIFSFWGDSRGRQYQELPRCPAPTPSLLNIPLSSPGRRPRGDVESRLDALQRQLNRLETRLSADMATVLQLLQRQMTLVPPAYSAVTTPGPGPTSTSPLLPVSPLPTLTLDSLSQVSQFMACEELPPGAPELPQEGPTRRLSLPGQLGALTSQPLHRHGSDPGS
Procedure, shortened: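 Cell line hERG-U2OS; dye FluxOR II, 1 h RT dark; Tl+ stimulus; ex 480/em 540 nm, read each second for 2 min.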
Potency means the concentration at half of the fitted maximal effect.

| SMILES | activity change, negative = inhibition | Potency |
| --- | --- | --- |
| CC1(C)C(C=C(Cl)Cl)C1C(=O)OCc1cccc(Oc2ccccc2)c1 (stereo unspecified) | -24.4% (inactive) |  |
| c1ccc2cc3ccccc3cc2c1 |  | inactive |
| Cc1cccc(Nc2ccccc2C(=O)O)c1C | -3.35% (inactive) |  |
| CCC(Cc1c(I)cc(I)c(N)c1I)C(=O)O (stereo unspecified) |  | inactive |
| NC[C@H](O)c1ccc(O)c(O)c1 |  | inactive |
| CC(C)(Oc1ccc(Cl)cc1)C(=O)O | 2.18% (inactive) |  |
| [O-]/[N+](=N\O)c1ccccc1 |  | inactive |
| O=S1(=O)CCCO1 |  | inactive |
| c1ccc2ncccc2c1 |  | inactive |
| C[C@]12C=CC(=O)C=C1CC[C@H]1[C@@H]3C[C@@H](O)[C@](O)(C(=O)CO)[C@@]3(C)C[C@H](O)[C@@]12F |  | inactive |
| CCC/C=C/C=O |  | inactive |
| Nc1ccc(O)c(N)c1 | 13.4% (inactive) |  |
| NCCS(=O)(=O)O |  | inactive |
| OCCNCCO |  | inactive |
| CC/C(=C(/CC)c1ccc(O)cc1)c1ccc(O)cc1 |  | inactive |
| C=C[C@@]1(C)CC(=O)[C@]2(O)[C@@]3(C)[C@@H](O)CCC(C)(C)[C@@H]3[C@H](O)[C@H](OC(C)=O)[C@@]2(C)O1 |  | inactive |
| O=C1OC2(c3ccccc31)c1cc(I)c(O)c(I)c1Oc1c2cc(I)c(O)c1I |  | inactive |
| CCCCCCCCCCCCCO |  | inactive |
| COC(=O)c1ccc(C)cc1 |  | inactive |
| CN(C)/N=N/c1nc[nH]c1C(N)=O |  | inactive |
| CC(C)(C)c1cccc(C(C)(C)C)c1O |  | 24 µM (active) |
| [Na+] |  | inactive |
| C=CC(C)(O)CCC=C(C)C (stereo unspecified) |  | inactive |
| CNC[C@H](O)c1ccc(O)c(O)c1 |  | inactive |
| O=C(O)CCCCCCCCCCCC(=O)O |  | inactive |
| COc1ccc(-c2coc3cc(O)cc(O)c3c2=O)cc1 |  | inactive |
